32 compounds from PubChem BioAssay (EPA / NIEHS) can be followed below.

Experiment [1] concerns the target sheep Cyclooxygenase-2 (Cox2), PTGS2 (gene 443460) (UniProt P79208). Briefly: NVS_ENZ_oCOX2: NovaScreen (NVS) Enzymatic Assay for sheep Cyclooxygenase-2 (Cox2) (AID 2283231). Summed up: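 Enzyme from ovine placenta, cell-free; colorimetric absorbance read 0.66 hour after dosing, loss of signal vs DMSO. Screened in duplicate at 25 uM, then concentration-response up to 50 uM.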

The nature of experiment [2]: CCTE_Shafer_MEA_dev_LDH: CCTE's Lactate Dehydrogenase Assay for Cytotoxicity in the Neural Network Formation Assay, Shafer Lab (AID 2284068).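 Further: exposure for twelve days from plating with re-dosing on DIV 5 and 9.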 Summed up:
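Primary rat cortical neurons were plated on PEI/laminin MEA plates and exposed from day 0 for twelve days, with compound renewed at DIV 5 and 9. Cytotoxicity was determined by spectrophotometric LDH assay relative to DMSO.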

A short description of experiment [3]: IUF_NPC1b_proliferation_BrdU_72hr: Leibniz Research Institute for Environmental Medicine (IUF) 72-hour Neural Progenitor Cell Bromodeoxyuridine (BrdU) Proliferation Assay (NPC1b) (AID 2284207; active means hit-call score of the fitted dose curve at least 0.9, where 1 is the maximum; inactive means score below 0.9). Summed up: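 hNPC spheres (primary, GW 16-19 fetal cortex), single sphere/well, EGF+FGF medium; 72 h compound, no renewal; BrdU pulse last 16 h; luminescent ELISA; activity vs DMSO baseline; growth-factor withdrawal as positive control.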

Experiment [4] in a line: CCTE_Mundy_HCI_Cortical_NOG_NeuriteLength: CCTE's Neurite Outgrowth Assay in rat cortical cells for Neurite Length, Mundy Lab (AID 2284213; active means hit-call score of the fitted dose curve at least 0.9, where 1 is the maximum; inactive means score below 0.9;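 on AC50: neurites imaged about 48 to 50 h after chemical exposure began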). Put shortly:
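Neurite length was read by high-content imaging of βIII-tubulin-labelled neurites in rat primary cortical cultures. Activity was fitted relative to DMSO.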

A short description of experiment [5]: CCTE_Mundy_HCI_Cortical_Synap_Neur_Matur_NeuriteLength: CCTE's Synaptogenesis and Neurite Maturation Assay in rat cortical cells for Neurite Length, Mundy Lab (AID 2284214; active means hit-call score of the fitted dose curve at least 0.9, where 1 is the maximum; inactive means score below 0.9). Summed up:
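Rat cortical neurons, AraC at DIV 5; compound + media change DIV 7, end DIV 12 (288.33 h). Fix, MAP2/synaptophysin/Hoechst immunostain, automated HCI of neurite length vs DMSO.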

Experiment [6] in a line: CCTE_Mundy_HCI_Cortical_Synap_Neur_Matur_NeuriteSpotCountPerNeuron: CCTE's Synaptogenesis and Neurite Maturation Assay in rat cortical cells for Neurite Spot Count per Neuron Count, Mundy Lab (AID 2284215; active means hit-call score of the fitted dose curve at least 0.9, where 1 is the maximum; inactive means score below 0.9). Summed up:
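Rat primary cortical cells received AraC at DIV 5, then chemicals with a media change at DIV 7, and were fixed at DIV 12. Synaptophysin puncta on MAP2-stained neurites per neuron were counted by high-content imaging, fitted relative to DMSO.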

The nature of experiment [7]: CCTE_Mundy_HCI_Cortical_Synap_Neur_Matur_SynapseCount: CCTE's Synaptogenesis and Neurite Maturation Assay in rat cortical cells for Synapse Count, Mundy Lab (AID 2284218; active means hit-call score of the fitted dose curve at least 0.9, where 1 is the maximum; inactive means score below 0.9). Summed up:
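Primary rat cortical culture; AraC DIV 5 to arrest glia; compound + media change DIV 7; terminated DIV 12. PFA/Hoechst fix, anti-MAP2 + anti-synaptophysin immunostain; HCI synapse count/neuron; DMSO = baseline.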

Experiment [8] is described as follows: CCTE_Mundy_HCI_Cortical_Synap_Neur_Matur_NeuronCount: CCTE's Synaptogenesis and Neurite Maturation Assay in rat cortical cells for Neuron Count, Mundy Lab (AID 2284242).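 On AC50: hits reduce neuron count versus DMSO baseline.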 Summed up: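 Neuron number was scored by automated high-content imaging of Hoechst- and MAP2-labelled rat primary cortical cells. Glial growth was arrested with AraC at DIV 5, compounds were applied from DIV 7, and cultures ended at DIV 12.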

Experiment [9] concerns the target chimpanzee Androgen Receptor (AR), AR (gene 747460) (UniProt O97775). Description: NVS_NR_cAR: NovaScreen (NVS) Nuclear Receptor Binding Assay for chimpanzee Androgen Receptor (AR) (AID 2283346). Summed up: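 Cell-free radioligand displacement using receptor protein extracted from Sf9/Sf21 cells; bound radioligand measured by scintillation counting 72 hours after chemical dosing. Loss of signal versus DMSO baseline indicates binding; primary screen single-concentration in duplicate at 25 uM, actives followed in concentration series.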

Experiment [10] has as its system guinea pig Dopamine Transporter (DAT), gene 100714898. Description: NVS_TR_gDAT: NovaScreen (NVS) Transporter Assay for guinea pig Dopamine Transporter (DAT) (AID 2283369).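 Further: active compounds lower bound radioligand signal relative to DMSO.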 Summed up:
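Guinea pig striatal membranes; radioligand displacement measured by filter-based scintillation counting 2 h after dosing. Initial duplicate screen at 25 uM, then concentration-response up to 50 uM for hits; loss of signal versus DMSO baseline.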

Experiment [11] deals with human CYP19A1, CYP19A1 (gene 1588) (UniProt P11511). Description: NVS_ADME_hCYP19A1: NovaScreen (NVS) CYP450-related Enzyme Activity (ADME) Assay for human CYP19A1 (AID 2283098).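 On AC50: potency for inhibitors seen as loss of fluorescent enzyme signal.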 Summed up: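 Cell-free enzyme assay with recombinant protein and a specific fluorogenic substrate, read by fluorescence intensity 0.5 h after dosing. Primary screen ran in duplicate at 10 uM; actives were retested in concentration series. Loss of signal versus acetonitrile baseline.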
Sequence of human CYP19A1, CYP19A1 (gene 1588) (P11511 whole entry, looked up): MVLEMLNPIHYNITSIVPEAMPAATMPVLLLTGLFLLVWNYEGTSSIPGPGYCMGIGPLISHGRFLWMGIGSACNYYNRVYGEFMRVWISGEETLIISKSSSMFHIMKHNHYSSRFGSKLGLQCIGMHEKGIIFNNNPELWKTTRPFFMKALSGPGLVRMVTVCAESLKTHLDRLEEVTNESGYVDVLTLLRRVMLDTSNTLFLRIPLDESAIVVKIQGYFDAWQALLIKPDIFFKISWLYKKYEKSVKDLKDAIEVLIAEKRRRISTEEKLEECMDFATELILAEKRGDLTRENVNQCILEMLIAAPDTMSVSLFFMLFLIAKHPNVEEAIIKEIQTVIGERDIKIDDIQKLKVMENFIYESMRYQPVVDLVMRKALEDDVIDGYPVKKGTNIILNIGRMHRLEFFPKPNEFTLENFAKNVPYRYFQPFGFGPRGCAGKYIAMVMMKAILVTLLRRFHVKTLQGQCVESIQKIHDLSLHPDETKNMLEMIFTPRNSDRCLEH

Experiment [12] can be described thus: CEETOX_H295R_ESTRADIOL: CeeTox H295R High-throughput Steroidogenesis Assay for Estradiol (AID 2283440; active means hit-call score of the fitted dose curve at least 0.9, where 1 is the maximum; inactive means score below 0.9;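 further: estradiol secreted into medium quantified by LC-MS/MS after dansyl derivatisation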). To be noted: actives raise or lower the signal. Summed up: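 H295R adrenocortical cells were prestimulated with 10 uM forskolin for 48 h, then exposed to test chemical in 0.1% DMSO for 48 h. Medium estradiol was extracted with MTBE, dansyl-derivatized and quantified by HPLC-MS/MS; bidirectional fit versus DMSO.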

Experiment [13] in a line: CEETOX_H295R_ESTRONE: CeeTox H295R High-throughput Steroidogenesis Assay for Estrone (AID 2283441; active means hit-call score of the fitted dose curve at least 0.9, where 1 is the maximum; inactive means score below 0.9;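 further: estrone secreted into medium measured by LC-MS/MS after dansyl derivatization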;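 on AC50: human adrenal H295R cells prestimulated with forskolin for two days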). Conditions: actives raise or lower the signal. Summed up: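 H295R cells prestimulated 48 h with 10 uM forskolin, then exposed 48 h to chemicals in 0.1% DMSO final; estrone in medium extracted with MTBE, dansyl-derivatized, quantified by HPLC-MS/MS; bidirectional fitting versus DMSO, viability by MTT.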

Experiment [14] is described as follows: CCTE_Deisenroth_5AR_NBTE_acceptor: CCTE's 5alpha-reductase NanoBRET Target Engagement Assay - Autofluorescence Screen, Deisenroth Lab (AID 2284321; active means hit-call score of the fitted dose curve at least 0.9, where 1 is the maximum; inactive means score below 0.9;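 further: compound fluorescence in the acceptor channel under 460 nm excitation flags autofluorescence artifacts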). To be noted: actives raise or lower the signal. Put shortly:
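HEK293T cell-based NanoBRET assay read 5 h after dosing; this acceptor channel serves as an autofluorescence artifact screen. Chemicals at nominal 100 uM were scanned in three independent runs (n=3), excitation 460 nm. Fitting was bidirectional versus DMSO baseline.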
Background: BRET reads energy transfer from a luciferase to a nearby fluorophore.

Experiment [15] in a line: CCTE_Shafer_MEA_dev_bursting_electrodes_number: CCTE's Neural Network Formation Assay for Number of Bursting Electrodes, Shafer Lab (AID 2284043).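 On AC50: potency is for loss of bursting electrodes relative to DMSO.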 Summed up:
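Primary rat cortical neurons were cultured on PEI-coated 48-well MEA plates (16 electrodes/well) and exposed from plating through day 12, with compound renewed at feeds on DIV 5 and 9. Electrodes bursting ≥1 per 2 min were counted on DIV 5, 7, 9, 12; trapezoidal AUC taken.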

Experiment [16] in a line: TAMU_PeakParms_SingleDonor1434_Chronotropy: Texas A&M University (TAMU) 1.5-hr Human Induced Pluripotent Stem Cell (iPSC)-derived Cardiomyocytes Calcium (Ca+2) Flux Assay for Cardiotoxicity: Chronotropy (changes in peak frequency) (AID 2284217; active means hit-call score of the fitted dose curve at least 0.9, where 1 is the maximum; inactive means score below 0.9). Conditions: actives raise or lower the signal. Put shortly: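 iPSC-derived cardiomyocytes (single donor 1434) dosed at 0.2, 1, 10 and 100 uM in 0.5% DMSO for 1.5 h at 37C; Ca2+ dye fluorescence gave average beat frequency. Zero-beat points removed; bidirectional fit versus DMSO, POD as EC05.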

For experiment [17], the target named is sheep Cyclooxygenase-1 (Cox1), PTGS1 (gene 443551) (UniProt P05979). Briefly: NVS_ENZ_oCOX1: NovaScreen (NVS) Enzymatic Assay for sheep Cyclooxygenase-1 (Cox1) (AID 2283239).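 Further: actives reduce cyclooxygenase activity so potencies are for inhibitors.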 Summed up:
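Cell-free colorimetric assay of enzyme activity in a native extract of ovine seminal vesicles. Absorbance was read 0.66 hour after compound addition. Loss of signal relative to the DMSO negative control was scored, with actives from the 25 uM duplicate primary screen retested in concentration series.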

Experiment [18] deals with human Caspase 5 (CASP5), CASP5 (gene 838) (UniProt P51878). Briefly: NVS_ENZ_hCASP5: NovaScreen (NVS) Enzymatic Assay for human Caspase 5 (CASP5) (AID 2283137). Put shortly:
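E. coli-derived enzyme, cell-free, 2 h incubation, fluorescence intensity. 25 uM duplicate single-point; hits → concentration series to 50 uM. DMSO baseline, positive/negative controls on every plate.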

Experiment [19] concerns SERPINA7 (gene 6906). Briefly: CCTE_GLTED_hTBG: CCTE's human Thyroxine-binding Globulin (TBG) Inhibition Assay, Great Lakes Toxicology and Ecology Division (GLTED) Lab (AID 2284343).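 Further: active chemicals lower fluorescence versus DMSO baseline by displacing probe.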 Summed up: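 hTBG + test chem, 2 h; ANSA probe displacement; fluorescence readout ex380/em475; DMSO = neg ctrl/baseline; cell-free.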
Experiment [20] has as its target human Peroxisome Proliferator-activated Receptor alpha (PPARa), PPARA (gene 5465) (UniProt Q07869). Briefly: NVS_NR_hPPARa: NovaScreen (NVS) Nuclear Receptor Binding Assay for human Peroxisome Proliferator-activated Receptor alpha (PPARa) (AID 2283359).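 Further: activity means loss of TR-FRET signal versus DMSO baseline.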 Put shortly:
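Cell-free binding assay with extracted human protein, read by TR-FRET 1 h after chemical dosing. Loss of signal relative to DMSO baseline indicates binding. Primary screen used duplicate single concentration (25 uM); actives followed up in concentration series.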

SMILES strings stand for the structures. Records with an inconclusive call do not appear. Calls of active or inactive are those of the source. How the source made its calls, unless noted: active means hit-call score of the fitted dose curve at least 0.9, where 1 is the maximum; inconclusive means response in the unintended direction; inactive means score below 0.9.

Broadly, the AC50 is the concentration giving half of the maximal activity seen.

Sequence of chimpanzee Androgen Receptor (AR), AR (gene 747460) (O97775 whole entry, looked up): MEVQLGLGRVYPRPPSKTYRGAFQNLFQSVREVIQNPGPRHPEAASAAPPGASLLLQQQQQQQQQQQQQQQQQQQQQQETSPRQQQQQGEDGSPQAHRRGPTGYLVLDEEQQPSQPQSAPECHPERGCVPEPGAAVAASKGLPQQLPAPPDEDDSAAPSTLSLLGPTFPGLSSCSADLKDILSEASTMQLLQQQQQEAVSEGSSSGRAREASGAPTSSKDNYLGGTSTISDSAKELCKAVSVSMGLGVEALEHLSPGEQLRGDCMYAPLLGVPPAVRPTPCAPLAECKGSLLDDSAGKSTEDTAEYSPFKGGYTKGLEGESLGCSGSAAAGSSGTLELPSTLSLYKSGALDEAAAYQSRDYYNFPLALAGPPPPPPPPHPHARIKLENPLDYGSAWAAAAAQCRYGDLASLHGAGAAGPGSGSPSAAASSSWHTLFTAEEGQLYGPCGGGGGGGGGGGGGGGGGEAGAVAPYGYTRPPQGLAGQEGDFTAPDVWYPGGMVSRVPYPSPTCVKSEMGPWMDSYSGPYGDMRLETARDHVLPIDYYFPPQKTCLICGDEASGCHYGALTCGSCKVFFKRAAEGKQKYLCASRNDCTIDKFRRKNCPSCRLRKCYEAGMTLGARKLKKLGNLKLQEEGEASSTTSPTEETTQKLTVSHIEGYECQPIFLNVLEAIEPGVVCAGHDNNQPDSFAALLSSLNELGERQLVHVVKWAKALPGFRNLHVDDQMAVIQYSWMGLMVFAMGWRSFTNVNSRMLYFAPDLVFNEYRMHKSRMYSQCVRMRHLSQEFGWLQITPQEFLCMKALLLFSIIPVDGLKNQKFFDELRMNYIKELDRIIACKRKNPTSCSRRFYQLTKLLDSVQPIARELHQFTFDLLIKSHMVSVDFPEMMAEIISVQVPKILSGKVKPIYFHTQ
Sequence of human Peroxisome Proliferator-activated Receptor alpha (PPARa), PPARA (gene 5465) (Q07869 whole entry, looked up): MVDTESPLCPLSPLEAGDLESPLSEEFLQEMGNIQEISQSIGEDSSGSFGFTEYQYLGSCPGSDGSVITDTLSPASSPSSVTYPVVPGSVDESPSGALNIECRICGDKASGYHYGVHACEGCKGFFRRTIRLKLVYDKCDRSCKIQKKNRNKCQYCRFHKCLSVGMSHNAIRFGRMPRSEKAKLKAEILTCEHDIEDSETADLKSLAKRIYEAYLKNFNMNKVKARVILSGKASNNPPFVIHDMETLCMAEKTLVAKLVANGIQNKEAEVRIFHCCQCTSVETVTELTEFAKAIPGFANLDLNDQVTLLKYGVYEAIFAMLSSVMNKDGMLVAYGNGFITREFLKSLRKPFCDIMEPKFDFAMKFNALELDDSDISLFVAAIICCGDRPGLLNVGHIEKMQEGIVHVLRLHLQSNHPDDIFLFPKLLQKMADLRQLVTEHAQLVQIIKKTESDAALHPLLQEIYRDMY
Sequence of sheep Cyclooxygenase-1 (Cox1), PTGS1 (gene 443551) (P05979 whole entry, looked up): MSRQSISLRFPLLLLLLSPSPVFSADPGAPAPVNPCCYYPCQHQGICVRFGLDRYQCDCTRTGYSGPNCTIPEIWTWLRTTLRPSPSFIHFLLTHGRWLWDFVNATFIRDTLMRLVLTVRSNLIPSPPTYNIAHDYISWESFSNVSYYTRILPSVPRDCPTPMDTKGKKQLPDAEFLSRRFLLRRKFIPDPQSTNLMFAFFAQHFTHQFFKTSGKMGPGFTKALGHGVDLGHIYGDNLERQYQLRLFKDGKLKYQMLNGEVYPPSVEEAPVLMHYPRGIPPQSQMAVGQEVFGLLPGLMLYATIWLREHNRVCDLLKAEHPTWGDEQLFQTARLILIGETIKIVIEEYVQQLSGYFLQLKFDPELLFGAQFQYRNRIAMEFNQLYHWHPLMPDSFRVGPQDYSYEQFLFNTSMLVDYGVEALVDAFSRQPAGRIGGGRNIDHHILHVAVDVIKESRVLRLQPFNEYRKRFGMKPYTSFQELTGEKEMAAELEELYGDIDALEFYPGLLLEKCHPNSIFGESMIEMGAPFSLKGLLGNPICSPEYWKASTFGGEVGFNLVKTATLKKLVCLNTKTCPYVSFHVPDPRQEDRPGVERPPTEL
Sequence of sheep Cyclooxygenase-2 (Cox2), PTGS2 (gene 443460) (P79208 whole entry, looked up): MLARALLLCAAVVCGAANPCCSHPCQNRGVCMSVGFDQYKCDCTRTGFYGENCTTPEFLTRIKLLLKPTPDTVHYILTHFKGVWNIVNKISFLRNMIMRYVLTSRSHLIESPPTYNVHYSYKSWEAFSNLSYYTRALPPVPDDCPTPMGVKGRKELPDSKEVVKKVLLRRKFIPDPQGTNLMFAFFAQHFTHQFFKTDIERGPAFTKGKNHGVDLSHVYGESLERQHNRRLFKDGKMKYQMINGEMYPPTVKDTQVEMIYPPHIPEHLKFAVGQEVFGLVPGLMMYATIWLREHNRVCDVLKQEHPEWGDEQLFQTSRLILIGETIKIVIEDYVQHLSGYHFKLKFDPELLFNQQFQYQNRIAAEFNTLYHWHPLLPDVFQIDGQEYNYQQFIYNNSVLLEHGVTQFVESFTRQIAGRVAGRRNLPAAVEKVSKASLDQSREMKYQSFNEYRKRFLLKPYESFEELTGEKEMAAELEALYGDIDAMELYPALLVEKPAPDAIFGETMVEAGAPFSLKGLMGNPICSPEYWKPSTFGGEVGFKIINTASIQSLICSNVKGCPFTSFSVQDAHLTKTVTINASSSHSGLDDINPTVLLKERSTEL
Sequence of human Caspase 5 (CASP5), CASP5 (gene 838) (P51878 whole entry, looked up): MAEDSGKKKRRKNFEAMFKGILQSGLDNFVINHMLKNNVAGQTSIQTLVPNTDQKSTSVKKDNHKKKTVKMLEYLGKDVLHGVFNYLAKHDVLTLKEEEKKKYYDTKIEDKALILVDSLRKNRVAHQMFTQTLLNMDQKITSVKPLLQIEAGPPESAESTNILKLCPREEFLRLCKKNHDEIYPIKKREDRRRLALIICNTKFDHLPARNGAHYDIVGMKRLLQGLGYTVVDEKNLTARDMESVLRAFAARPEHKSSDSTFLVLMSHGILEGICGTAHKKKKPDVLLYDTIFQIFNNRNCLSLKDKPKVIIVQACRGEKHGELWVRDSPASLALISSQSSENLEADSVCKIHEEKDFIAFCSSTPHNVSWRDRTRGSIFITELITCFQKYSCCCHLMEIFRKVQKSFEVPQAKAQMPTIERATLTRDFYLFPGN

For the compound `CNC(=N[N+](=O)[O-])NCC1CCOC1` (stereo unspecified), the compound was called inactive in experiment [1], in [2], in experiment [3], in [4] and in experiment [8]. For the same compound, the AC50 in [5] was 0.0157 µM (active); in experiment [6], 0.00988 µM (active); in experiment [7], 0.00885 µM (active).

As for `CC[N+](=O)[O-]`, the compound was classed as inactive in experiment [9].

For the compound `O=S(=O)(c1ccccc1)c1ccccc1`, the AC50 in [10] was 19.9 µM (active).

With `CCOP(=O)(OCC)Oc1ccc([N+](=O)[O-])cc1`, in experiment [11], the AC50 is 6.54 µM (active).

For the compound `CNC(=O)Oc1cc(C)c(SC)c(C)c1`, the AC50 in experiment [10] was 25 µM (active). In addition, the compound was classed as inactive in experiment [12] and in experiment [13].

For `C=CC(=O)OCC(CC)CCCC` (stereo unspecified), the outcome in experiment [14] was inactive.

With `CC(C)CCCCCCCOP(=O)(Oc1ccccc1)Oc1ccccc1`, in experiment [10], the AC50 was 12.2 µM (active). For the same compound, the outcome in experiment [15], in [2], in experiment [3] and in [16] was inactive.

For `O=P1(NCCCl)OCCCN1CCCl` (stereo unspecified), in [17], the compound was classed as inactive.

Take `Oc1cc(Cl)ccc1Cl`: the call in experiment [14] was inactive.

`O=C1C=CC(=O)C=C1`: the AC50 in experiment [18] is 28.9 µM (active); in experiment [16], 50 µM (active).

As to `O=[N+]([O-])c1ccc(Cl)cc1`, the compound was called inactive in experiment [1].

In the case of `Cc1cc(C)c(C2=C(OC(=O)CC(C)(C)C)C3(CCCC3)OC2=O)c(C)c1`, the call in experiment [12] was inactive. In addition, in experiment [13], the AC50 is 20.7 µM (active).

Take `O=CNC(N1CCN(C(NC=O)C(Cl)(Cl)Cl)CC1)C(Cl)(Cl)Cl` (stereo unspecified): the outcome in experiment [1], in [12] and in experiment [13] was inactive.

On to `Nc1ccc(Cl)c(Cl)c1`, for which the AC50 in [9] was 25 µM (active).

As for `c1ccc(P(c2ccccc2)c2ccccc2)cc1`, the AC50 in experiment [19] is 41.7 µM (active).

Take `CCCCCCCCCCCCCCCC[N+](C)(C)C`: the AC50 in experiment [20] is 19.9 µM (active).

With `CC1OC(C)OC(C)O1` (stereo unspecified), the result in experiment [18] was inactive.

For `Cc1ccc(OP(=O)(Oc2ccc(C)cc2)Oc2ccc(C)cc2)cc1` (tested in a mixture with another compound), the outcome in experiment [15], in experiment [2], in experiment [5] and in [16] was inactive. The AC50 is 21.4 µM (active) in experiment [4]; 15 µM (active) in [6]; 15 µM (active) in [7]; 24 µM (active) in experiment [8]; 1.03 µM (active) in experiment [19].

For `O=C1Nc2ccc(Cl)cc2C(c2ccccc2)=NC1O` (stereo unspecified), the AC50 in [19] is 37.3 µM (active).

Regarding `CC1(C)[C@H](C(=O)O[C@H](C#N)c2cccc(Oc3ccccc3)c2)[C@@H]1C=C(Br)Br`, the call in experiment [11], in experiment [3], in [4] and in experiment [16] was inactive. Further, the AC50 in experiment [15] was 3.71 µM (active); in experiment [5], 8.82 µM (active); in experiment [6], 7.04 µM (active); in [7] it was 6.79 µM (active); in [8] it was 23.9 µM (active).

Consider `O=c1c2ccccc2c(=O)c2c1cc(Cl)c1[nH]c3c([nH]c12)c(Cl)cc1c(=O)c2ccccc2c(=O)c13`, for which the AC50 in [18] was 0.296 µM (active).

For the compound `Nc1ccc(-c2ccc(N)c(N)c2)cc1N`, the AC50 in experiment [18] was 5.41 µM (active).

In the case of `COc1cc(OC)nc(Oc2cccc(Oc3nc(OC)cc(OC)n3)c2C(=O)O)n1`, the compound was called inactive in [20].

For `[CH3][Sn]([CH3])([Cl])[Cl]`, the call in experiment [20] was inactive.

Consider `CC(=O)c1cc2c(cc1C)C(C)(C)C(C)CC2(C)C` (stereo unspecified), for which the result in experiment [9] and in experiment [14] was inactive.

In the case of `Nc1ccccc1`, the compound was called inactive in experiment [20].

Turning to `O=P(O)(Oc1ccccc1)Oc1ccccc1`, the result in experiment [14] was inactive.

As to `CC(C)(C)C(=O)CCl`, the result in experiment [17] was inactive.

In the case of `S=c1[nH]c2ccccc2[nH]1`, the AC50 in experiment [17] is 0.984 µM (active).

As for `CCC(=O)c1ccc(Cl)cc1`, the call in [11] was inactive.

As to `N#Cc1cccc(C#N)c1`, in experiment [17], the AC50 was 29.2 µM (active).

`CCOC(=O)COc1ccc(Cl)cc1Cl`: the AC50 in experiment [19] was 24.6 µM (active).
